Test results published in PubChem BioAssay (NCI).
About 83,000 compounds went through this panel and 20% of them were active in at least one assay; those are over-represented in the sample as a whole.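 Plates (96-well) were seeded with cells, treated with compound at one concentration, and incubated for 48 hours before percent growth was determined.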 Activity calls are given as the source filed them. The calls were made as follows: active = growth percent below 10; inactive = the rest.

Legend:
Assay in all cases: NCI-60 one-dose screen, 48 h (100 = growth as untreated, 0 = no growth, -100 = all killed)
Settings in all cases: 10 µM unless noted
SR leukemia = tested on: SR leukemia
RPMI-8226 leukemia = tested on: RPMI-8226 leukemia
OVCAR-8 ovarian = tested on: OVCAR-8 ovarian
OVCAR-5 ovarian = tested on: OVCAR-5 ovarian
OVCAR-4 ovarian = tested on: OVCAR-4 ovarian
SK-OV-3 ovarian = tested on: SK-OV-3 ovarian
IGROV1 ovarian = tested on: IGROV1 ovarian
OVCAR-3 ovarian = tested on: OVCAR-3 ovarian
HS 578T breast = tested on: HS 578T breast
NCI/ADR-RES ovarian = tested on: NCI/ADR-RES ovarian

Measured: growth

O=C(Nc1nc2ccccc2s1)c1ccc(F)cc1
inactive: SR leukemia 98.4% | RPMI-8226 leukemia 88.5% | OVCAR-8 ovarian 109% | OVCAR-5 ovarian 101% | OVCAR-4 ovarian 85.4% | SK-OV-3 ovarian 108% | IGROV1 ovarian 88.9% | OVCAR-3 ovarian 104% | HS 578T breast 140% | NCI/ADR-RES ovarian 95.7%

CCN(C)S(=O)(=O)Nc1cccc(Nc2ncnc3cc(NC(=O)CCl)ccc23)c1Cl
active: SR leukemia 6.73% | RPMI-8226 leukemia -6.79% | OVCAR-8 ovarian 2.03% | OVCAR-5 ovarian -17.5% | IGROV1 ovarian -7.09% | OVCAR-3 ovarian -65.1%
inactive: OVCAR-4 ovarian 14.9% | SK-OV-3 ovarian 23.4% | HS 578T breast 13.4% | NCI/ADR-RES ovarian 59.3%

COc1cc(NS(=O)(=O)c2ccc(-c3cnc(C4CC4)o3)cc2)ccc1F
active: OVCAR-3 ovarian -15.4% | HS 578T breast 8.89%
inactive: SR leukemia 19.6% | RPMI-8226 leukemia 20.2% | OVCAR-8 ovarian 28.6% | OVCAR-5 ovarian 36.7% | OVCAR-4 ovarian 38.6% | SK-OV-3 ovarian 47.4% | IGROV1 ovarian 24.6% | NCI/ADR-RES ovarian 15.3%

O=C1/C(=C/c2ccccc2O)CC/C1=C\c1ccccc1O
inactive: OVCAR-8 ovarian 68.9% | OVCAR-5 ovarian 126% | OVCAR-4 ovarian 63.4% | SK-OV-3 ovarian 102% | IGROV1 ovarian 32.1% | OVCAR-3 ovarian 30.9% | HS 578T breast 70.7% | NCI/ADR-RES ovarian 72.7%
active: SR leukemia 8.12% | RPMI-8226 leukemia -6.74%

N#Cc1c(-c2ccccc2)[nH]c2ncc(-c3ccccc3)n2c1=O
inactive: SR leukemia 89.8% | RPMI-8226 leukemia 106% | OVCAR-8 ovarian 95.6% | OVCAR-5 ovarian 109% | OVCAR-4 ovarian 96.2% | SK-OV-3 ovarian 76.6% | IGROV1 ovarian 50.7% | OVCAR-3 ovarian 86% | HS 578T breast 88.6% | NCI/ADR-RES ovarian 91.2%

O=C(O)c1cn(C2CC2)c2cc(N3CCN(Cc4ccc5ccccc5c4O)CC3)c(F)cc2c1=O
active: SR leukemia 6.63% | OVCAR-3 ovarian -26.2% | HS 578T breast -1.88%
inactive: RPMI-8226 leukemia 73.5% | OVCAR-8 ovarian 14.4% | OVCAR-5 ovarian 51% | OVCAR-4 ovarian 32.5% | SK-OV-3 ovarian 49.7% | IGROV1 ovarian 33.3% | NCI/ADR-RES ovarian 48%

CC(=O)c1c(C)nc2ccccc2c1/C=C/c1ccc(F)cc1
inactive: SR leukemia 81.2% | RPMI-8226 leukemia 66.5% | OVCAR-8 ovarian 92.9% | OVCAR-5 ovarian 97.7% | OVCAR-4 ovarian 76.7% | SK-OV-3 ovarian 100% | IGROV1 ovarian 85.1% | OVCAR-3 ovarian 92.9% | HS 578T breast 91.9% | NCI/ADR-RES ovarian 67.6%

CC1(C)CC(=O)C2=C(C1)N(c1ccc(OC(F)(F)F)cc1)C(N)=C(C#N)C2c1ccc(Br)cc1F (stereo not given)
inactive: SR leukemia 76% | RPMI-8226 leukemia 100% | OVCAR-8 ovarian 35.8% | OVCAR-5 ovarian 87.2% | OVCAR-4 ovarian 54.9% | SK-OV-3 ovarian 61.2% | IGROV1 ovarian 63.2% | OVCAR-3 ovarian 58% | HS 578T breast 23.7% | NCI/ADR-RES ovarian 35.3%

Nc1nc2ccccc2c2c(=O)c3cccc(Cl)c3sc12
inactive: SR leukemia 89% | RPMI-8226 leukemia 96.1% | OVCAR-8 ovarian 94% | OVCAR-5 ovarian 75% | OVCAR-4 ovarian 81.1% | SK-OV-3 ovarian 86.5% | IGROV1 ovarian 73.8% | OVCAR-3 ovarian 115% | HS 578T breast 101% | NCI/ADR-RES ovarian 93.1%

COc1ccc(C(=O)c2cc3c(N)c(C(=O)Nc4ccc(C)cc4)sc3nc2C)cc1
inactive: SR leukemia 18.1% | RPMI-8226 leukemia 24.1% | OVCAR-8 ovarian 22% | OVCAR-5 ovarian 29.6% | OVCAR-4 ovarian 51.1% | SK-OV-3 ovarian 35.3% | IGROV1 ovarian 28.6% | NCI/ADR-RES ovarian 14.9%
active: OVCAR-3 ovarian -5.4% | HS 578T breast -1.41%

O=C(O)c1cn(C2CC2)c2cc(N3CCN(C(=O)N(c4ccccc4)c4nc(-c5ccccc5)cs4)CC3)c(F)cc2c1=O
active: SR leukemia -5.43% | RPMI-8226 leukemia 9.25% | OVCAR-5 ovarian 6.16% | SK-OV-3 ovarian -16.2% | IGROV1 ovarian 7.38% | OVCAR-3 ovarian 3.78% | NCI/ADR-RES ovarian 2.3%
inactive: OVCAR-8 ovarian 12.5% | OVCAR-4 ovarian 25.4% | HS 578T breast 24.5%

Cc1[nH]c(C(=O)Nc2ccc(C(=O)N3CCN(c4cc5c(cc4F)c(=O)c(C(=O)O)cn5C4CC4)CC3)cc2OC(C)C)c(Cl)c1Cl
inactive: SR leukemia 45.9% | RPMI-8226 leukemia 34.2% | OVCAR-8 ovarian 78.2% | OVCAR-5 ovarian 95.1% | OVCAR-4 ovarian 94.5% | SK-OV-3 ovarian 110% | IGROV1 ovarian 49.5% | OVCAR-3 ovarian 85.8% | HS 578T breast 87.2% | NCI/ADR-RES ovarian 78.4%

O=S(=O)(NCCCNc1nccc(-c2c(-c3ccc(F)c(O)c3)nc3occn23)n1)c1ccc(Cl)cc1
inactive: SR leukemia 55.5% | RPMI-8226 leukemia 40.4% | OVCAR-8 ovarian 66.3% | OVCAR-5 ovarian 118% | OVCAR-4 ovarian 81.3% | SK-OV-3 ovarian 64.4% | IGROV1 ovarian 62.3% | OVCAR-3 ovarian 95.3% | HS 578T breast 64% | NCI/ADR-RES ovarian 96.4%

Nc1n[nH]c2cccc(C#Cc3cccc(NC(=O)c4cc(F)cc(C(F)(F)F)c4)c3)c12
inactive: SR leukemia 60.5% | RPMI-8226 leukemia 63.8% | OVCAR-8 ovarian 94.2% | OVCAR-5 ovarian 70.8% | OVCAR-4 ovarian 90.5% | SK-OV-3 ovarian 114% | IGROV1 ovarian 25.5% | OVCAR-3 ovarian 80.7% | HS 578T breast 36.8% | NCI/ADR-RES ovarian 93.1%

COc1ccc(-c2ccc(-c3ccc(C(=N)N)cc3)s2)cc1Cl
active: SR leukemia -7.28% | RPMI-8226 leukemia -34.4% | OVCAR-8 ovarian -18.2% | OVCAR-4 ovarian -42% | IGROV1 ovarian -87.5% | OVCAR-3 ovarian -88%
inactive: OVCAR-5 ovarian 14.2% | SK-OV-3 ovarian 93% | HS 578T breast 44.9% | NCI/ADR-RES ovarian 78%

CN1C(=O)/C(=C\c2nc([P+](c3ccccc3)(c3ccccc3)c3ccccc3)c(N3CCOCC3)o2)SC1=S
active: RPMI-8226 leukemia -21.1% | IGROV1 ovarian 5.71%
inactive: SR leukemia 13.3% | OVCAR-8 ovarian 96.4% | OVCAR-5 ovarian 96.7% | OVCAR-4 ovarian 90.5% | SK-OV-3 ovarian 108% | OVCAR-3 ovarian 100% | HS 578T breast 90.4% | NCI/ADR-RES ovarian 90.5%

Cc1ccc(-c2nc(N3CCCNCC3)c3oc(-c4ccc(C)cc4)nc3n2)cc1
inactive: OVCAR-5 ovarian 78.5% | SK-OV-3 ovarian 98.1% | IGROV1 ovarian 12.2% | HS 578T breast 110% | NCI/ADR-RES ovarian 16.3%
active: SR leukemia -44.5% | RPMI-8226 leukemia -51% | OVCAR-8 ovarian -58.6% | OVCAR-4 ovarian 2.2% | OVCAR-3 ovarian -67.7%

O=C(CN1C(=O)S/C(=C\C(Cl)=C\c2ccccc2)C1=O)NCCc1ccc(O)cc1
active: SR leukemia 1.71% | RPMI-8226 leukemia 0.0656% | IGROV1 ovarian -12.9% | OVCAR-3 ovarian -14.4%
inactive: OVCAR-8 ovarian 14% | OVCAR-5 ovarian 77.7% | OVCAR-4 ovarian 56.4% | SK-OV-3 ovarian 90.1% | HS 578T breast 36.3% | NCI/ADR-RES ovarian 19.6%

O=C1/C(=C/c2ccc([N+](=O)[O-])cc2)COc2ccc(O)cc21
active: SR leukemia 7.84% | RPMI-8226 leukemia -16.4%
inactive: OVCAR-8 ovarian 69.5% | OVCAR-5 ovarian 99% | OVCAR-4 ovarian 89.5% | SK-OV-3 ovarian 113% | IGROV1 ovarian 73.4% | OVCAR-3 ovarian 82.7% | HS 578T breast 89.3% | NCI/ADR-RES ovarian 92.1%

CCOC(=O)n1cc(-c2nonc2-c2cn(C(=O)OCC)c3ccc(Br)cc23)c2ccccc21
inactive: SR leukemia 78.4% | RPMI-8226 leukemia 88.9% | OVCAR-8 ovarian 85.6% | OVCAR-5 ovarian 64.4% | OVCAR-4 ovarian 79.1% | SK-OV-3 ovarian 79.8% | IGROV1 ovarian 52.6% | OVCAR-3 ovarian 79.1% | HS 578T breast 87% | NCI/ADR-RES ovarian 86.5%

COc1ccc(C2CC(c3ccc(Nc4nc(Nc5ccccc5)nc(Nc5ccccc5)n4)cc3)=NN2C(C)=O)cc1 (stereo not given)
inactive: SR leukemia 88.2% | RPMI-8226 leukemia 73.7% | OVCAR-8 ovarian 83% | OVCAR-5 ovarian 104% | OVCAR-4 ovarian 89.7% | SK-OV-3 ovarian 124% | IGROV1 ovarian 118% | OVCAR-3 ovarian 91.4% | HS 578T breast 102% | NCI/ADR-RES ovarian 89.7%

CCOC(=O)c1c(NC(=O)c2ccc(Cl)cc2)sc2c(CN(C)C)c(O)ccc12
active: SR leukemia -8.09% | RPMI-8226 leukemia -13%
inactive: OVCAR-8 ovarian 47.7% | OVCAR-5 ovarian 95.2% | OVCAR-4 ovarian 73.5% | SK-OV-3 ovarian 81.6% | IGROV1 ovarian 66.1% | OVCAR-3 ovarian 105% | HS 578T breast 79.2% | NCI/ADR-RES ovarian 73.3%

Cc1c(O)cc(-c2cnc(Nc3ccccc3)s2)c(O)c1C
inactive: SR leukemia 87.4% | RPMI-8226 leukemia 82.5% | OVCAR-8 ovarian 94% | OVCAR-5 ovarian 111% | OVCAR-4 ovarian 84.8% | SK-OV-3 ovarian 94.5% | IGROV1 ovarian 79.2% | OVCAR-3 ovarian 102% | HS 578T breast 87.5% | NCI/ADR-RES ovarian 96.5%

CC1CCc2c(C(=O)Nc3ncc(Cc4cccc([N+](=O)[O-])c4)s3)csc2C1 (stereo not given)
inactive: SR leukemia 26.7% | RPMI-8226 leukemia 33% | OVCAR-8 ovarian 26.4% | OVCAR-5 ovarian 34.7% | OVCAR-4 ovarian 39.3% | SK-OV-3 ovarian 21.6% | IGROV1 ovarian 30.7% | HS 578T breast 19.1% | NCI/ADR-RES ovarian 15.6%
active: OVCAR-3 ovarian 1.09%

CS(=O)(=O)c1ccc(-c2cnn3ccc(-c4cccc(S(=O)(=O)C5CC5)c4)nc23)cc1
inactive: SR leukemia 49.3% | RPMI-8226 leukemia 49.1% | OVCAR-8 ovarian 43.7% | OVCAR-5 ovarian 68.7% | OVCAR-4 ovarian 67.9% | SK-OV-3 ovarian 32.2% | IGROV1 ovarian 13.1% | OVCAR-3 ovarian 54.7% | HS 578T breast 45.5% | NCI/ADR-RES ovarian 71.8%

C1CCC([PH+](C2CCCCC2)C2CCCCC2[PH+](C2CCCCC2)C2CCCCC2)CC1.[Au].[CH-]1CCCCC1C1CCCC[N-]1 (stereo not given)
active: SR leukemia -3.06% | RPMI-8226 leukemia -15.6% | OVCAR-8 ovarian -6.1% | OVCAR-5 ovarian -69.3% | OVCAR-4 ovarian -5.17% | SK-OV-3 ovarian -65.8% | IGROV1 ovarian -38.6% | OVCAR-3 ovarian -92.2% | HS 578T breast -5.47% | NCI/ADR-RES ovarian 9.87%
